# Data reported in PubChem BioAssay.
# Where “and” joins values, the source holds several entries; their conditions need not be identical. Identical values can stand only once. Results filed as inconclusive are left out. Calls of active or inactive are those of the source.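 The calls were made as follows, unless noted: active = normalized viability below 100% at a tested concentration; inactive = the rest.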
# What was measured:
# [1] = Wnt pathway potentiators raising nuclear beta-catenin – imaging, WNT3A-conditioned medium, mouse C2C12, NPC library, primary screen (AID 1117326; in the data active = nuclear beta-catenin stimulation mostly above about 4.2%, no sharp cut-off; inactive = mostly below about 10%); conditions: stronger effect = higher value
# [2] = stimulators of insulin release from INS-1E, primary screen, cell-based, 5 mM glucose, NPC library (AID 1117329;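 active = compound raises insulin release from rat beta cells at 5 mM glucose, no numeric limit stated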); conditions: rat INS-1E insulin secretion, at 10 µM, stronger effect = higher value
# [3] = growth inhibition of GSK3B-pretreated HCT116 cells – cell-based, CellTiter-Glo, 0.2 to 20 µM (AID 1117336;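 active = compounds lowering colon cancer cell viability after pretreatment blocking the GSK3B kinase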); conditions: HCT116 viability after GSK3B inhibitor, at 20 µM, stronger effect = higher value
# [4] = inhibition of endothelial tube formation, primary screen, imaging, VEGF stimulated, CD31 staining, tube area, NPC library (AID 1117340;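 active = compound that reduces growth-factor-driven endothelial tube area in a mixed cell culture, no cutoff stated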); conditions: VEGF-stimulated ADSC/ECFC co-culture, at 10 µM, stronger effect = higher value
# [5] = GLP1 release stimulators, primary, NCI-H716, NPC library (AID 1117341;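 active = compound raises GLP1 secretion from the human gut endocrine cells, with no numeric limit stated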); conditions: NCI-H716 cells, at 10 µM, stronger effect = higher value
# [6] = HCT116 colon cancer cell growth inhibition, primary screen, CellTiter-Glo luminescence, NPC library (AID 1117342;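 active = compounds that lower survival of HCT116 colon cancer cells in the luminescence readout, no numeric limit stated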); conditions: at 20 µM (top of the series)
# [7] = reduced SW480 viability measured with CellTiter-Glo, NPC library, primary (AID 1117343;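 active = compounds that lower viability of the colon cancer cells in the luminescence readout, with no numeric limit stated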); conditions: CellTiter-Glo luminescence; at 20 µM (top of the series) unless noted
# [8] = NPC library primary testing for decreased DLD-1 cell viability via CellTiter-Glo (AID 1117346;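 active = compounds that lower survival of DLD-1 colon cancer cells in the luminescence readout, no cutoff given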); conditions: DLD-1 viability, CellTiter-Glo luminescence; at 20 µM (top of the series)
# [9] = EMT-state selective cytotoxicity in co-culture – imaging, PC-3E GFP, TEM4-18 mCherry, primary screen (AID 1345086;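 active = compounds killing one labelled cell type while sparing the other, by normalised counts and ratio limits, not self-fluorescent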;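 as to all read-outs here: cells exposed to compound for 72 h before imaging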;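 as to red/green cell ratio (normalised): normalised mesenchymal count divided by normalised epithelial count so high means epithelial killing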); conditions: PC-3E GFP / TEM4-18 mCherry co-culture, imaging cell counts, at 1 µM; for red/green cell ratio (normalised): actives lie on both sides, counts scaled to control wells, 1 = unselective
# [10] = target: NAD(+) hydrolase SARM1 (Homo sapiens) (UniProt Q6SZW1); assay: blocking NAD cleavage by SARM1 SAM-TIR – cell lysate, NAD-Glo luminescence (AID 1508614;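 active = compound whose remaining NAD level is above about 45 nM, limit read from the data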;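 also: higher remaining NAD means stronger inhibition of SARM1 NADase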); conditions: SAM-TIR HEK293T lysate NADase, at 1 µM, stronger effect = higher value
# [11] = P. berghei load reduction in hepatocytes – cell-based, HepG2, luciferase luminescence, HepG2 viability, primary screen (AID 624349; in the data active = parasite load remaining mostly below about 12%, no sharp cut-off; inactive = mostly above about 10%;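 also: 100% = mean of DMSO negative control wells on the same plate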); conditions: P. berghei liver stage in HepG2, luciferase luminescence, concentration not given here; parasite load remaining: stronger effect = lower value; viability: measured here: HepG2 viability without parasites
# [12] = viability loss with induced miR-34 in A549 – imaging, A549 dox-inducible miR-34, nuclei and caspase counts, primary screen (AID 1347080;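 active = compounds whose cell count with miR-34 switched on is under 0.7 times the count with it off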); conditions: A549 miR-34 inducible, Hoechst nuclei count, 48 h
# [13] = test system: Aerobactin synthetase IucA (Klebsiella pneumoniae); assay: inhibition of K. pneumoniae IucA enzyme – biochemical, Tocris library, absorbance (AID 1345561; call rule not given here;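 also: 100% = enzyme without compound and 0% = no enzyme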); conditions: purified IucA enzyme assay, absorbance (OD) read-out; stronger effect = lower value;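 tested at 8 µM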
# [14] = viability loss in pontine glioma line – cell-based, SU-DIPG-XVII, MIPE5.0, CellTiter-Glo, qHTS, dose response (AID 1347060; cut-off not given, nearly all actives have AC50 up to about 26 µM); conditions: CellTiter-Glo ATP luminescence
# [15] = viability loss in pontine glioma line – cell-based, SU-DIPG-XIII, MIPE4.0, CellTiter-Glo, qHTS, dose response (AID 1347061; cut-off not given, nearly all actives have AC50 up to about 37 µM;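 also: cells exposed to compound for 48 hours before readout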); conditions: CellTiter-Glo ATP luminescence
# [16] = viability loss in pontine glioma line – cell-based, JHH-DIPG-1, MIPE4.0, CellTiter-Glo, qHTS, dose response (AID 1347062; cut-off not given, nearly all actives have AC50 up to about 27 µM); conditions: JHH-DIPG-1 viability, CellTiter-Glo ATP luminescence
# [17] = growth inhibition of DIPG cells – cell-based, MIPE5.0 library, qHTS (AID 1347068; cut-off not given, nearly all actives have IC50 up to about 30 µM); conditions: SU-DIPG-XXV viability
# [18] = drug combination growth inhibition, ovarian cancer – cell-based, oncology-focused library, rucaparib conditional, profiling panel (AID 1508598); conditions: patient-derived ovarian cancer cells, CellTiter-Glo viability, 144 h, stronger effect = lower value
# [19] = galactose survival enhancers in mitochondrial complex I cybrids – cell-based, galactose medium, ATP luminescence, primary screen (AID 1645843;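 active = z-score of at least 1.8 in each of two replicates, scored against plate mean and spread of sample wells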;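 also: positive z means more ATP and so rescue of galactose-driven cybrid death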); conditions: complex I mutant cybrid cells, 72 h, stronger effect = higher value
# [20] = measured here: epithelial PC-3E GFP cell survival
# [21] = measured here: mesenchymal TEM4-18 mCherry cell survival
# [22] = stronger effect = lower value, cell number ratio, induced over uninduced
# [23] = measured here: relative caspase fold change +Dox/-Dox
# [24] = measured here: total cells with miR-34 induction, stronger effect = lower value
# [25] = measured here: total cells without miR-34 induction
# NAD(+) hydrolase SARM1 (Homo sapiens), sequence (Q6SZW1 whole entry, looked up): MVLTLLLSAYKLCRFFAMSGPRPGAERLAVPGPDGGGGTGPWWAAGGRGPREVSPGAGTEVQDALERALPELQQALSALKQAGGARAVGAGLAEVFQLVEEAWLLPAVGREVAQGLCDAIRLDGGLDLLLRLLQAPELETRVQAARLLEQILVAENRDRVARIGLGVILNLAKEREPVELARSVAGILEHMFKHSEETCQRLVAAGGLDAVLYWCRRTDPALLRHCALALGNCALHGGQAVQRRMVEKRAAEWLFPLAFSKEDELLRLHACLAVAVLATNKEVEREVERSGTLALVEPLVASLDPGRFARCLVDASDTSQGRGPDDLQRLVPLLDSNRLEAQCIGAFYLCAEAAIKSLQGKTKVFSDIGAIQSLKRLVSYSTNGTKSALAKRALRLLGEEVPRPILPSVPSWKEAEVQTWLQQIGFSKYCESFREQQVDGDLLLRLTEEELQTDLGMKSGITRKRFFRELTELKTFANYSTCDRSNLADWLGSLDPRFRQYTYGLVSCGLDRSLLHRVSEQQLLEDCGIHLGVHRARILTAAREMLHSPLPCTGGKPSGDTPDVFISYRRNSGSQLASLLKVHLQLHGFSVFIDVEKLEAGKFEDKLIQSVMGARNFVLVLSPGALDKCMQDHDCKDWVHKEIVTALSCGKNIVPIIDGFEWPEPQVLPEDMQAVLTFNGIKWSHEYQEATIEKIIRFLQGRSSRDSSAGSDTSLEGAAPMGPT
structure (smiles),measurement,setting,value
CC(=O)NC(Cc1ccccc1)C(=O)O (stereo unspecified),nuclear beta-catenin stimulation,[1]; at 10 µM,1% (inactive)
same,nuclear beta-catenin stimulation,"[1]; stimulation, at 2 µM",-0.2%
same,insulin secretion stimulation,[2],-2.3% (inactive)
same,viability decrease,[3],-0.2% (inactive)
same,tube area decrease,[4],-0.2% (inactive)
same,GLP1 secretion stimulation,[5],2.6% (inactive)
same,inhibition of viability,[6],3.2% (inactive)
same,viability decrease (inhibition),[7],23.3% (inactive)
same,viability decrease (inhibition),[8],8.55% (inactive)
same,red/green cell ratio (normalised),[9],0.91 (inactive)
same,normalised cell number,[9]; [20],1.11
same,normalised cell number,[9]; [21],1.01
same,remaining NAD,[10],10 nM (inactive)
CC(=O)NCc1c(I)c(NC(C)=O)c(I)c(C(=O)O)c1I,parasite load remaining,[11],120% (inactive) and 34.8% (inactive)
same,viability,[11],74.1% and 92.4%
same,nuclear beta-catenin stimulation,[1]; at 10 µM,-1.4% (inactive)
same,nuclear beta-catenin stimulation,"[1]; stimulation, at 2 µM",-1.3%
same,insulin secretion stimulation,[2],-0.4% (inactive)
same,viability decrease,[3],-16.4% (inactive)
same,tube area decrease,[4],-6.1% (inactive)
same,GLP1 secretion stimulation,[5],0% (inactive)
same,inhibition of viability,[6],-14.3% (inactive)
same,viability decrease (inhibition),[7],27.5% (inactive)
same,viability decrease (inhibition),[8],-14.8% (inactive)
same,red/green cell ratio (normalised),[9],1.24 (inactive)
same,normalised cell number,[9]; [20],1.02
same,normalised cell number,[9]; [21],1.27
same,fold change,[12]; [22],0.851 (inactive)
same,fold change,[12]; [23],1.88
same,cell count,[12]; [24],10700
same,cell count,[12]; [25],12600
CCCCCCCCCCOc1cc2c(=O)c(C(=O)OCC)c[nH]c2cc1OCC,parasite load remaining,[11],0.015% (active)
same,viability,[11],101%
same,nuclear beta-catenin stimulation,[1]; at 10 µM,-2.3% (inactive)
same,nuclear beta-catenin stimulation,"[1]; stimulation, at 2 µM",-0.1%
same,insulin secretion stimulation,[2],-0.4% (inactive)
same,viability decrease,[3],-29.2% (inactive)
same,tube area decrease,[4],-2% (inactive)
same,GLP1 secretion stimulation,[5],1.3% (inactive)
same,inhibition of viability,[6],-5.6% (inactive)
same,viability decrease (inhibition),[7],-212% (inactive)
same,viability decrease (inhibition),[8],-42% (inactive)
same,red/green cell ratio (normalised),[9],1 (inactive)
same,normalised cell number,[9]; [20],0.98
same,normalised cell number,[9]; [21],0.98
same,fold change,[12]; [22],0.938 (inactive)
same,fold change,[12]; [23],1.91
same,cell count,[12]; [24],11200
same,cell count,[12]; [25],11900
same,remaining NAD,[10],10 nM (inactive)
Nc1ncn([C@H]2C[C@H](O)[C@@H](CO)O2)c(=O)n1,nuclear beta-catenin stimulation,[1]; at 10 µM,7.2% (inactive)
same,nuclear beta-catenin stimulation,"[1]; stimulation, at 2 µM",4.5%
same,insulin secretion stimulation,[2],-1.2% (inactive)
same,viability decrease,[3],33.4% (inactive)
same,tube area decrease,[4],58.1% (active)
same,GLP1 secretion stimulation,[5],1.6% (inactive)
same,inhibition of viability,[6],31.2% (inactive)
same,viability decrease (inhibition),[7],53.8% (active)
same,viability decrease (inhibition),[8],18.9% (inactive)
same,remaining activity,[13],97% (inactive)
same,outcome,[14],inactive
same,outcome,[15],inactive
same,outcome,[16],inactive
same,outcome,[17],inactive
same,fold change,[12]; [22],0.823 (inactive)
same,fold change,[12]; [23],1.99
same,cell count,[12]; [24],8200
same,cell count,[12]; [25],9960
same,viability,"[18]; at 0.000305 µM, OCI-C5x cells, with rucaparib 10 µM, 100% = cells with rucaparib alone",122% (inactive)
same,viability,"[18]; at 0.000305 µM, OCI-C5x cells, without rucaparib",112% (inactive)
same,viability,"[18]; at 0.000305 µM, OCI-P5x cells, with rucaparib 20 µM, 100% = cells with rucaparib alone",104% (inactive)
same,viability,"[18]; at 0.000305 µM, OCI-P5x cells, without rucaparib",112% (inactive)
same,viability,"[18]; at 0.00122 µM, OCI-C5x cells, with rucaparib 10 µM, 100% = cells with rucaparib alone",111% (inactive)
same,viability,"[18]; at 0.00122 µM, OCI-C5x cells, without rucaparib",107% (inactive)
same,viability,"[18]; at 0.00122 µM, OCI-P5x cells, with rucaparib 20 µM, 100% = cells with rucaparib alone",111% (inactive)
same,viability,"[18]; at 0.00122 µM, OCI-P5x cells, without rucaparib",103% (inactive)
same,viability,"[18]; at 0.00488 µM, OCI-C5x cells, with rucaparib 10 µM, 100% = cells with rucaparib alone",113% (inactive)
same,viability,"[18]; at 0.00488 µM, OCI-C5x cells, without rucaparib",112% (inactive)
same,viability,"[18]; at 0.00488 µM, OCI-P5x cells, with rucaparib 20 µM, 100% = cells with rucaparib alone",99.8% (active)
same,viability,"[18]; at 0.00488 µM, OCI-P5x cells, without rucaparib",95.8% (active)
same,viability,"[18]; at 0.0195 µM, OCI-C5x cells, with rucaparib 10 µM, 100% = cells with rucaparib alone",103% (inactive)
same,viability,"[18]; at 0.0195 µM, OCI-C5x cells, without rucaparib",108% (inactive)
same,viability,"[18]; at 0.0195 µM, OCI-P5x cells, with rucaparib 20 µM, 100% = cells with rucaparib alone",82.8% (active)
same,viability,"[18]; at 0.0195 µM, OCI-P5x cells, without rucaparib",95.2% (active)
same,viability,"[18]; at 0.0781 µM, OCI-C5x cells, with rucaparib 10 µM, 100% = cells with rucaparib alone",101% (inactive)
same,viability,"[18]; at 0.0781 µM, OCI-C5x cells, without rucaparib",107% (inactive)
same,viability,"[18]; at 0.0781 µM, OCI-P5x cells, with rucaparib 20 µM, 100% = cells with rucaparib alone",96.6% (active)
same,viability,"[18]; at 0.0781 µM, OCI-P5x cells, without rucaparib",88.3% (active)
same,viability,"[18]; at 0.313 µM, OCI-C5x cells, with rucaparib 10 µM, 100% = cells with rucaparib alone",85.8% (active)
same,viability,"[18]; at 0.313 µM, OCI-C5x cells, without rucaparib",88.1% (active)
same,viability,"[18]; at 0.313 µM, OCI-P5x cells, with rucaparib 20 µM, 100% = cells with rucaparib alone",84.8% (active)
same,viability,"[18]; at 0.313 µM, OCI-P5x cells, without rucaparib",68.4% (active)
same,viability,"[18]; at 1.25 µM, OCI-C5x cells, with rucaparib 10 µM, 100% = cells with rucaparib alone",80.4% (active)
same,viability,"[18]; at 1.25 µM, OCI-C5x cells, without rucaparib",80% (active)
same,viability,"[18]; at 1.25 µM, OCI-P5x cells, with rucaparib 20 µM, 100% = cells with rucaparib alone",68.8% (active)
same,viability,"[18]; at 1.25 µM, OCI-P5x cells, without rucaparib",61.9% (active)
same,viability,"[18]; at 5 µM, OCI-C5x cells, with rucaparib 10 µM, 100% = cells with rucaparib alone",49.1% (active)
same,viability,"[18]; at 5 µM, OCI-C5x cells, without rucaparib",63.2% (active)
same,viability,"[18]; at 5 µM, OCI-P5x cells, with rucaparib 20 µM, 100% = cells with rucaparib alone",57.9% (active)
same,viability,"[18]; at 5 µM, OCI-P5x cells, without rucaparib",46.9% (active)
same,z-score,[19],0.69 (inactive)
